Active and inactive are the calls of the source. Unless noted, how the calls were made is not given here.
Legend:
[1] = compound effects on lung adenocarcinoma cell viability – A549, calcein-AM fluorescence, 48 h, basal, profiling panel (AID 1162); conditions: higher = more signal; further: test concentration not given here
[2] = compound effects on differentiated 3T3-L1 adipocyte viability – cell-based, 3T3-L1 adipocytes, calcein-AM fluorescence, 48 h, basal, profiling panel (AID 1163); conditions: 3T3-L1 adipocytes viability, higher = more signal; further: test concentration not given here
[3] = compound effects on hepatocellular carcinoma cell viability – HepG2, calcein-AM fluorescence, 48 h, basal, profiling panel (AID 1164); conditions: higher = more signal; further: test concentration not given here
[4] = compound effects on multiple myeloma cell viability – MM1S, calcein-AM fluorescence, 48 h, basal, profiling panel (AID 1165); conditions: higher = more signal; further: test concentration not given here
[5] = calcein-AM signal in unstimulated myeloma cells – cell-based, calcein-AM fluorescence, 48 h, PK04 Diversity Set, profiling panel (AID 1166); conditions: RPMI8226 myeloma viability, higher = more signal;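 further: cells grown under basal conditions without added stimulus; test concentration not given here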
[6] = JC-1 mitochondrial signal, unstimulated HepG2 cells – cell-based, JC-1 fluorescence, 24 h, 100 nL compound, profiling panel (AID 1167); conditions: HepG2 mitochondrial potential, higher = more signal; further: test concentration not given here
[7] = JC-1 mitochondrial signal, unstimulated adipocytes – cell-based, JC-1 fluorescence, 3T3-L1 adipocytes, 24 h, 100 nL compound, profiling panel (AID 1168); conditions: JC-1 mitochondrial fluorescence, higher = more signal, called active from +8 up or from −8 down; further: test concentration not given here
[8] = JC-1 mitochondrial signal, unstimulated myeloma cells – cell-based, JC-1 fluorescence, RPMI8226, 24 h, 100 nL compound, profiling panel (AID 1169); conditions: JC-1 mitochondrial potential fluorescence, higher = more signal; further: test concentration not given here
[9] = JC-1 mitochondrial signal, unstimulated MM1S myeloma – cell-based, JC-1 fluorescence, 24 h, 100 nL compound, profiling panel (AID 1170); conditions: MM1S mitochondrial potential, higher = more signal; further: test concentration not given here
[10] = resazurin metabolic signal in A549 cells – cell-based, resazurin fluorescence, 24 h, PK04 Diversity Set, profiling panel (AID 1171); conditions: A549 viability, higher = more signal, called active from +8 up or from −8 down; further: test concentration not given here
[11] = resazurin metabolic signal in HepG2 cells – cell-based, resazurin fluorescence, 24 h, PK04 Diversity Set, profiling panel (AID 1172); conditions: HepG2 viability, higher = more signal; further: test concentration not given here
[12] = budding yeast growth changes without added modifier – OD600, strain BY4716, 24 h, basal condition, primary screen (AID 1173); conditions: S. cerevisiae BY4716 growth, OD600, 24 h; higher = more signal, called active from +8 up or from −8 down
[13] = viability profiling in MM1S myeloma cells – cell-based, resazurin fluorescence, basal, 24 h, PK04 Diversity Set, profiling panel (AID 1174); conditions: higher = more signal, called active from +8 up or from −8 down; further: test concentration not given here
[14] = target: Dihydroorotate dehydrogenase (quinone), mitochondrial (Plasmodium falciparum (isolate 3D7)) (UniProt Q08210); experiment: inhibition of P. falciparum DHODH – biochemical, C-terminal His tag, absorbance 600 nm, primary screen (AID 1175); conditions: PfDHODH enzyme, DCIP absorbance 600 nm; higher = more signal, called active from +8 up or from −8 down;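 further: recombinant parasite enzyme with a five histidine tag at its C terminus; test concentration not given here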
Dihydroorotate dehydrogenase (quinone), mitochondrial (Plasmodium falciparum (isolate 3D7)), sequence (Q08210 whole entry, looked up): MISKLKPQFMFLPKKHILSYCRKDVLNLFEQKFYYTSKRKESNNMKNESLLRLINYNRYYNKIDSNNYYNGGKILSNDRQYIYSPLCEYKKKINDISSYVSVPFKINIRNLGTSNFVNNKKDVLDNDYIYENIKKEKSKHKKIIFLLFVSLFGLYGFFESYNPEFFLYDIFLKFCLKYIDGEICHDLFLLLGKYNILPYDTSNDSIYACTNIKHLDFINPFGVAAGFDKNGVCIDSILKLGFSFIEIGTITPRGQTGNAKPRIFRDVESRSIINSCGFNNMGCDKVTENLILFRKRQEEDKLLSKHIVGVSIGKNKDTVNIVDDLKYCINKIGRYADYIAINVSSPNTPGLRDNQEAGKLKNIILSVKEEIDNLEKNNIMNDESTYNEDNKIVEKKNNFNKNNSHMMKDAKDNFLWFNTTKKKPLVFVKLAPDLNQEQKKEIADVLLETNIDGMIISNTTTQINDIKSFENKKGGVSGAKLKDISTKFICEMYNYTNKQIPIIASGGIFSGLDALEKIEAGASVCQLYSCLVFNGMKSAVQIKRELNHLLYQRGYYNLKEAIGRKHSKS

[15] = inhibition of PAO1 biofilm formation – strain PAO1, LB-PBS medium, absorbance 600 nm, primary screen (AID 1176); further: test concentration not given here; conditions: P. aeruginosa PAO1 growth/biofilm, A600, 12 h; higher = more signal
[16] = growth modulation of vineyard yeast isolate – strain RM11-1a, OD600, basal, 24 h, primary screen (AID 1177);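 further: cultures grown under basal conditions with no added stressor; test concentration not given here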; conditions: S. cerevisiae RM11-1a growth, OD600, 24 h; higher = more signal, called active from +8 up or from −8 down
[17] = growth of efflux-deficient E. coli DRC39 – strain DRC39, OD650, 24 h, E. coli filamentation inducers, primary screen (AID 1178);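 further: growth measured as culture turbidity by optical density at 650 nm; test concentration not given here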; conditions: E. coli DRC39 acrAB, higher = more signal, called active from +8 up or from −8 down
[18] = growth of efflux-deficient E. coli DRC39 – strain DRC39, OD650, 48 h, E. coli filamentation inducers, primary screen (AID 1179);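 further: screen aims at cell division blockers that make cells filament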; conditions: E. coli DRC39 delta-acrAB growth, higher = more signal, called active from +8 up or from −8 down
[19] = viability profiling in RPMI8226 myeloma cells – cell-based, resazurin fluorescence, basal, 24 h, PK04 Diversity Set, profiling panel (AID 1180); conditions: higher = more signal;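 further: RPMI8826 multiple myeloma cell line at 5000 cells per well; test concentration not given here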
[20] = target: E3 ubiquitin-protein ligase XIAP (Homo sapiens) (UniProt P98170); experiment: small molecules binding XIAP protein – biophysical, small-molecule microarray, fluorescence 635 nm, primary screen (AID 1181); conditions: higher = more signal;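 further: score merges 667 nm emission and signal to noise over triplicate slides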
E3 ubiquitin-protein ligase XIAP (Homo sapiens), sequence (P98170 whole entry, looked up): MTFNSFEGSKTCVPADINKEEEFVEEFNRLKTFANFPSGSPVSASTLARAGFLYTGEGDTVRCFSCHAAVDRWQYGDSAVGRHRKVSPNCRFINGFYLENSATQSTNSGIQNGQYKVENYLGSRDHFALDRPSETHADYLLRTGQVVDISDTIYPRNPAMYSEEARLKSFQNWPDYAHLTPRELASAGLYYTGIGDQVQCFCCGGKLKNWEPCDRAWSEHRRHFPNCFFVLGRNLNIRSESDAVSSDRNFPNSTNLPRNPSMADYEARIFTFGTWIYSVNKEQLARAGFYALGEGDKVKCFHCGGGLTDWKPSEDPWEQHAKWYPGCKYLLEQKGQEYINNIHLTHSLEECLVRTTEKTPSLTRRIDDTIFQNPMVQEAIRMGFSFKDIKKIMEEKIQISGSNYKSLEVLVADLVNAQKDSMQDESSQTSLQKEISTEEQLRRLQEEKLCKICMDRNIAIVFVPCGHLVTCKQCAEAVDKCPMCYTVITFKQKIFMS

SMILES	z-score [1]	z-score [2]	z-score [3]	z-score [4]	z-score [5]	z-score [6]	z-score [7]	z-score [8]	z-score [9]	z-score [10]	z-score [11]	z-score [12]	z-score [13]	composite z-score [14]	z-score [15]	z-score [16]	z-score [17]	z-score [18]	z-score [19]	composite z-score [20]
CCCCC(=C=CC[C@H](O)c1ccc(OCCO)cc1)C[C@H](O)c1ccccn1	1.47	-0.398	0.701	-0.556	-0.585	-0.0776	-0.794 (inactive)	-0.485	-0.603	1.07 (inactive)	0.325	-0.265 (inactive)	0.747 (inactive)	-2.06 (inactive)	-0.247 (inactive)	0.387 (inactive)	1.45 (inactive)	0.949 (inactive)	1.76	-0.142
COCC1=C([C@H](O)CCc2ccccc2)[C@H](CO)n2c(=O)n(-c3ccccc3)c(=O)n2C1	0.119	0.102	0.925	0.572	-0.221	-0.835	-0.596 (inactive)	-0.309	-1.37	-0.619 (inactive)	-0.236	-3.02 (inactive)	0.0444 (inactive)	-0.855 (inactive)	0.188 (inactive)	-1.94 (inactive)	1.19 (inactive)	1.32 (inactive)	0.113	-0.0848
C/C=C/CN(C(=O)C#Cc1ccccc1)[C@H](CO[Si](C)(C)C(C)(C)C)c1ccccc1	-0.21	1.45	-0.488	-2.38	-3.4	2.31	1.37 (inactive)	-0.522	-0.0851	0.365 (inactive)	0.704	-0.161 (inactive)	1.79 (inactive)	-3.11 (inactive)	-0.966 (inactive)	-0.36 (inactive)	2 (inactive)	0.846 (inactive)	3.51	-0.193
CCCC[C@H]1OB(O)C[C@H]2C1=C(COC)C[C@H]1C(=O)C=CC(=O)[C@H]12	0.2	-0.0373	-0.0926	-3.25	-2.35	-2.01	-1.46 (inactive)	-0.59	-0.898	-0.347 (inactive)	-0.796	-3.96 (inactive)	-0.203 (inactive)	-2.14 (inactive)	1.52 (inactive)	0.0887 (inactive)	1.13 (inactive)	0.756 (inactive)	-0.0072	-0.0238
CC(=O)c1ccc(C(O)C2C=CC3C(=O)NC(=O)C3N2Nc2ccc(Cl)cc2Cl)cc1 (stereo not given)	-0.807	-0.458	-1.28	-0.124	-0.344	-0.976	-1.4 (inactive)	0.574	0.863	-0.743 (inactive)	-1.16	-2.33 (inactive)	-1.35 (inactive)	1.16 (inactive)	0.835 (inactive)	1.39 (inactive)	0.385 (inactive)	-1.48 (inactive)	-1.8	-0.0421
CN(C)C(=O)[C@]1(Cc2ccccc2CN=[N+]=[N-])N=C(c2ccc(OCCCO)cc2)O[C@@H]1c1ccccc1N=[N+]=[N-]	-0.691	0.287	-0.923	-1.33	-2.16	0.271	2.38 (inactive)	-0.997	-1.29	-1.42 (inactive)	0.142	-0.0107 (inactive)	-1.54 (inactive)	-0.607 (inactive)	0.0533 (inactive)	1.37 (inactive)	0.377 (inactive)	0.529 (inactive)	-1.63	0.181
CCCC[C@H]1OB(O)C[C@H]2C1=C(C)C[C@H]1C(=O)C=CC(=O)[C@H]12	-0.252	-1.14	-0.799	-3.35	-3.16	-3.39	-1.24 (inactive)	-0.937	-2.13	-0.443 (inactive)	-0.559	-17.6 (active)	-1 (inactive)	-2.54 (inactive)	0.318 (inactive)	0.128 (inactive)	-0.449 (inactive)	-0.316 (inactive)	-0.312	-0.188
C=C(COC)/C(=C/C[C@@H](OC(C)=O)c1ccccc1OCCO)c1cc(C(=O)OC)ccc1OC	1.2	-2.49	0.5	-3.3	-0.866	0.751	0.00709 (inactive)	-0.338	-0.875	0.368 (inactive)	-0.0418	0.487 (inactive)	-0.705 (inactive)	-0.069 (inactive)	0.543 (inactive)	0.759 (inactive)	0.013 (inactive)	-0.199 (inactive)	-0.316	-0.0279
CN(C)CCCC[C@@H]1NC(=O)[C@@H]2C[C@H](C(=O)NCCCCCCNC(=O)CS)[C@H](c3cccc(OCCO)c3)N2C1=O	-0.335	-0.668	1.27	0.843	0.405	1.6	0.252 (inactive)	-0.666	-0.871	-0.643 (inactive)	-0.725	-0.103 (inactive)	-0.196 (inactive)	-0.264 (inactive)	0.268 (inactive)	-0.491 (inactive)	0.303 (inactive)	0.94 (inactive)	0.117	-0.0052
CCc1cccc(NC(=O)O[C@H]2[C@H](OC(=O)Nc3ccc4c(c3)OCO4)[C@H](OC(=O)Nc3ccc4c(c3)OCO4)[C@@H](OC)O[C@@H]2CO)c1	-1.45	1.16	-1.35	-2.42	-2.17	-1.56	0.248 (inactive)	-1.15	-1.18	-2.33 (inactive)	-0.585	0.613 (inactive)	-1.44 (inactive)	-1.12 (inactive)	0.317 (inactive)	1.97 (inactive)	1.65 (inactive)	0.853 (inactive)	-1.47	-0.184
Cc1ccc(F)cc1S(=O)(=O)N[C@@H]1CCN(Cc2ccc3[nH]ccc3c2)C1	0.173	-0.939	-0.696	-3.43	-1.63	-1.33	-0.261 (inactive)	0.321	-1.34	-0.0035 (inactive)	-1.14	-2.59 (inactive)	-0.946 (inactive)	-0.203 (inactive)	-0.189 (inactive)	-0.773 (inactive)	-1.37 (inactive)	-4.18 (inactive)	-0.73	-0.144
C=CCC(OC(C)=O)[C@@H]1[C@@H](N(Cc2ccc(-c3cccc(C(F)(F)F)c3)o2)C(=O)Cc2ccc(OC)cc2)c2cc(OCCCO)ccc2N1C(=O)c1ccc2ccccc2n1 (stereo not given in full)	-0.0093	0.341	0.279	-1.2	-2.3	2.12	0.253 (inactive)	-0.616	1.42	-1.25 (inactive)	-0.777	-0.791 (inactive)	0.271 (inactive)	-0.0941 (inactive)	-0.817 (inactive)	-0.188 (inactive)	-0.267 (inactive)	-0.446 (inactive)	0.0494	0.36
CN1C=C(C(=O)OCCS(C)(=O)=O)C(C(=O)OCCS(C)(=O)=O)=CC(CCCO)=CC1c1ccc(CN2CCCC2)cc1 (stereo not given)	1.46	-2.48	1.81	0.101	-0.268	1.82	-0.469 (inactive)	1.33	-0.394	0.0251 (inactive)	-0.533	-2.02 (inactive)	0.0555 (inactive)	-0.379 (inactive)	0.719 (inactive)	0.27 (inactive)	0.364 (inactive)	0.121 (inactive)	0.274	-0.0525
COCCOC(=O)N1C(=O)[C@@]2(c3cc(C#CC4=CCCCC4)ccc31)[C@H](c1ccccc1OCCO)N1[C@H](c3ccccc3)[C@H](c3ccccc3)OC(=O)[C@H]1[C@@H]2C(N)=O	-1.13	2.16	-2.29	-3.11	-4.02	-0.985	0.686 (inactive)	-0.96	-1.85	-1.35 (inactive)	-0.625	-0.431 (inactive)	-2.78 (inactive)	-0.176 (inactive)	1.06 (inactive)	0.486 (inactive)	0.484 (inactive)	-0.955 (inactive)	-5.01	0.126
COCCOC(=O)N1C(=O)[C@@]2(c3cc(C#CCCO)ccc31)[C@H](c1ccc(O)cc1)N1[C@H](c3ccccc3)[C@H](c3ccccc3)OC(=O)[C@H]1[C@@H]2C(=O)N1CCc2cc(OC)c(OC)cc2C1	1.1	0.462	1.04	0.664	0.113	0.374	0.57 (inactive)	-0.253	-0.602	-0.0256 (inactive)	0.458	0.537 (inactive)	0.202 (inactive)	-1.1 (inactive)	0.318 (inactive)	1.26 (inactive)	0.886 (inactive)	0.821 (inactive)	1.26	-0.0272
CN(C)CCCNC(=O)[C@@H]1c2ccccc2C(=O)N(C2Cc3ccccc3C2)[C@H]1c1ccc(CO)cc1	1.61	0.121	1.99	-0.233	-1.28	3.81	0.571 (inactive)	-0.066	-0.311	0.267 (inactive)	-0.785	-0.944 (inactive)	0.0257 (inactive)	-0.487 (inactive)	0.444 (inactive)	-0.632 (inactive)	0.615 (inactive)	0.597 (inactive)	0.461	0.0345
COc1ccc([Si](C)(C)[C@H]2[C@H](CCn3cc([C@H](O)c4ccccc4)nn3)O[C@@]3(C(=O)N(C)c4c(Br)cc(C)cc43)[C@@H]2C)cc1	-1.94	1.69	-4.58	-2.48	-4.31	-0.281	-0.162 (inactive)	-1	0.212	-2.66 (inactive)	-2.69	-0.691 (inactive)	-3.29 (inactive)	1.19 (inactive)	1.03 (inactive)	1.01 (inactive)	0.566 (inactive)	0.132 (inactive)	-5.5	0.0512
COCCOC(=O)N1C(=O)[C@@]2(c3cc(C#CC4(O)CCCCCC4)ccc31)[C@H](C(=O)NC[C@H](O)c1ccccc1)[C@H]1C(=O)O[C@H](c3ccccc3)[C@H](c3ccccc3)N1[C@@H]2c1ccc(O)cc1	0.188	-0.111	0.814	-1.75	-2.8	-1.19	-0.11 (inactive)	-0.643	-0.113	1.63 (inactive)	0.982	-0.598 (inactive)	0.483 (inactive)	-0.122 (inactive)	-0.108 (inactive)	0.759 (inactive)	0.0468 (inactive)	0.321 (inactive)	-0.0629	-0.131

From PubChem BioAssay
